The supplement of paper PMC12067926

Columns and labels:
Test in all cases: relative growth (AUC of 72 h growth curve relative to DMSO control, dAUC) (ratio); higher = more growth (less inhibition), active = hit call of the paper
Conditions in all cases: 20 µM;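 active = growth AUC significantly below the DMSO wells by Dunnett test; inactive = the rest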
[1] = system: Aeromonas 1 (Aeromonas sp. AE235)
Outline: (§1)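 Relative growth (dAUC) is the spline-integrated area under the growth curve divided by the mean of the DMSO-only control wells. Cultures were isolates from Icelandic stream sediments and Silwood Park soil, plus whole sediment communities, grown to carrying capacity in Luria–Bertani medium and diluted 1:100 into 96-well plates containing each chemical at 20 µM (1% DMSO). A600 was read hourly for 72 h on a plate reader, with brief shaking before each read, and values were averaged over three biological replicates.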

[2] = system: Aeromonas 2 (Aeromonas sobria)
Outline: as §1

[3] = system: Aeromonas 3 (Aeromonas popoffii)
Outline: as §1

[4] = system: Argrobacterium 1 (Agrobacterium sp.)
Outline: as §1

[5] = system: Arthrobacter 1 (Arthrobacter humicola)
Outline: as §1

[6] = system: Arthrobacter 2 (Arthrobacter humicola)
Outline: as §1

[7] = system: Arthrobacter 3 (Arthrobacter sp.)
Outline: as §1

[8] = system: Community 10
Outline: as §1

[9] = system: Community 4
Outline: as §1

[10] = system: Community 6
Outline: as §1

[11] = system: Community 7
Outline: as §1

[12] = system: Community 8
Outline: as §1

[13] = system: Community 9
Outline: as §1

[14] = system: Flavobacterium 1 (Flavobacterium glaciei)
Outline: as §1

[15] = system: Flavobacterium 2 (Flavobacterium succinicans)
Outline: as §1

[16] = system: Hymenobacter 1 (Hymenobacter glaciei)
Outline: as §1

[17] = system: Microbacterium 1 (Microbacterium arborescens)
Outline: as §1

[18] = system: Neobacillus 1 (Neobacillus soli)
Outline: as §1

[19] = system: Oryzobacter 1 (Oryzobacter terrae)
Outline: as §1

[20] = system: Paenibacillus 1 (Paenibacillus castaneae)
Outline: as §1

Measured: relative growth

CC(Oc1ccc(Oc2ncc(C(F)(F)F)cc2Cl)cc1)C(=O)O (stereo not given)
inactive: [1] 0.952 | [2] 0.974 | [3] 0.959 | [4] 0.969 | [5] 1.08 | [6] 1.03 | [7] 1.08 | [8] 0.793 | [9] 1.02 | [10] 0.947 | [11] 0.985 | [12] 1.04 | [13] 1.01 | [14] 0.929 | [15] 0.972 | [16] 1.05 | [17] 0.984 | [18] 0.973 | [19] 1.13 | [20] 0.966

CCOc1cc(Oc2ccc(C(F)(F)F)cc2Cl)ccc1[N+](=O)[O-]
active: [20] 0.735
inactive: [1] 0.962 | [2] 0.975 | [3] 0.966 | [4] 1.01 | [5] 1.02 | [6] 0.848 | [7] 1.01 | [8] 0.824 | [9] 0.905 | [10] 0.907 | [11] 0.968 | [12] 1.04 | [13] 0.975 | [14] 1.05 | [15] 0.971 | [16] 1.03 | [17] 1.07 | [18] 1.01 | [19] 1.03

CC1(C)[C@H](/C=C(\Cl)C(F)(F)F)[C@@H]1C(=O)OC(C#N)c1cccc(Oc2ccccc2)c1 (stereo not given in full)
inactive: [1] 0.951 | [2] 0.993 | [3] 1.04 | [4] 1.07 | [5] 1.28 | [6] 0.838 | [7] 0.955 | [9] 0.998 | [10] 1.03 | [11] 1.19 | [12] 1.09 | [13] 0.956 | [14] 0.836 | [15] 0.995 | [16] 1.06 | [17] 0.995 | [18] 0.958 | [19] 1.11 | [20] 0.889

CC(C)NC(=O)N1CC(=O)N(c2cc(Cl)cc(Cl)c2)C1=O
inactive: [1] 0.998 | [2] 0.934 | [3] 1.01 | [4] 0.984 | [5] 1.06 | [6] 0.957 | [7] 0.841 | [9] 0.925 | [10] 0.969 | [11] 1.07 | [12] 0.959 | [13] 0.94 | [14] 0.854 | [15] 0.973 | [16] 0.959 | [17] 0.984 | [18] 0.961 | [19] 1.02 | [20] 0.996

CCOC(=O)CC(SP(=S)(OC)OC)C(=O)OCC (stereo not given)
inactive: [1] 1.06 | [2] 0.992 | [3] 1.02 | [4] 1.01 | [5] 1.22 | [6] 1.05 | [7] 0.98 | [9] 1.15 | [10] 1.09 | [11] 1.04 | [12] 0.99 | [13] 1.14 | [14] 1.02 | [15] 1.02 | [16] 1.02 | [17] 1 | [18] 1.06 | [19] 1.1 | [20] 1.02

CNC(=O)ON=C(C)SC
inactive: [1] 0.953 | [2] 0.974 | [3] 1.01 | [4] 0.974 | [5] 0.962 | [6] 1.01 | [7] 0.971 | [9] 1.09 | [10] 1.05 | [11] 0.999 | [12] 0.942 | [13] 1.04 | [14] 1.03 | [15] 1.03 | [16] 1.07 | [17] 0.999 | [18] 1.01 | [19] 0.947 | [20] 1.07

N#Cc1c(Cl)c(Cl)c(Cl)c(C#N)c1Cl
active: [5] 0.567 | [6] 0.136 | [7] 0.599 | [14] 0.681 | [15] 0.543 | [16] 0.352 | [19] 0.632 | [20] 0.0717
inactive: [1] 1.04 | [2] 0.898 | [3] 1.01 | [4] 0.958 | [9] 1.08 | [10] 0.965 | [11] 0.891 | [12] 1.02 | [13] 0.784 | [17] 1.06 | [18] 0.966

COC(=O)Nc1nc2ccccc2[nH]1
inactive: [1] 1.01 | [2] 0.956 | [3] 0.973 | [4] 0.992 | [5] 1.04 | [6] 1.05 | [7] 1.12 | [9] 1.02 | [10] 0.998 | [11] 0.965 | [12] 0.959 | [13] 1.04 | [14] 1.13 | [15] 1 | [16] 1.01 | [17] 0.974 | [18] 1.13 | [19] 1.07 | [20] 0.946

COP(=S)(OC)Oc1nc(Cl)c(Cl)cc1Cl
inactive: [1] 1.04 | [2] 1.02 | [3] 1.01 | [4] 1.05 | [5] 0.769 | [9] 0.867 | [10] 0.987 | [11] 1.04 | [12] 1.06 | [13] 1.03 | [15] 0.97 | [16] 0.99 | [17] 1.04 | [18] 1.01 | [19] 1.05 | [20] 0.874
active: [6] 0.312 | [7] 0.646 | [14] 0.348

CCC(CC)Nc1c([N+](=O)[O-])cc(C)c(C)c1[N+](=O)[O-]
inactive: [1] 0.951 | [2] 0.973 | [3] 0.997 | [4] 0.993 | [5] 0.901 | [6] 0.884 | [7] 1.02 | [9] 0.88 | [10] 0.917 | [11] 1.03 | [12] 1.02 | [13] 0.884 | [14] 1.03 | [15] 0.957 | [16] 0.926 | [17] 1.04 | [18] 0.918 | [19] 1.1 | [20] 0.933

O=C1C2CC=CCC2C(=O)N1SC(Cl)(Cl)Cl (stereo not given)
inactive: [1] 0.905 | [2] 1.01 | [3] 0.983 | [5] 0.95 | [6] 0.769 | [7] 0.919 | [9] 0.671 | [11] 0.95 | [12] 0.794 | [14] 0.948 | [15] 0.9 | [16] 0.968 | [17] 1 | [18] 0.917 | [19] 0.991 | [20] 1.06
active: [4] 0.74 | [10] 0.614 | [13] 0.473

CCN(CC)c1nc(C)cc(OP(=S)(OC)OC)n1
inactive: [1] 1 | [2] 0.982 | [3] 1.02 | [4] 1.04 | [5] 0.998 | [6] 0.924 | [7] 0.956 | [9] 1.01 | [10] 0.982 | [11] 0.988 | [12] 1.04 | [13] 1.04 | [14] 1.05 | [15] 0.995 | [16] 1 | [17] 1.03 | [18] 1.03 | [19] 1.06 | [20] 1.02
